Experiment [1] addresses Albumin (Bos taurus) (UniProt P02769). The experiment in a line: bovine serum albumin binders on microarray, profiling panel, artefact control for SMM control protein annotation, biochemical, small-molecule microarray, Alexa647 label, 635/667 nm fluorescence (AID 1118).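 Note: score merges 667 nm emission intensity and signal-to-noise per printed compound spot.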 Particulars: BSA-A647 binding, fluorescence 635 nm, higher = more signal.
Experiment [2] is described as follows: small-molecule microarray binders of probe aXIP, primary screen, biochemical, NeuroSMM set, 635/667 nm fluorescence (AID 1119).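 Note: probe is the protein aXip251-270 applied at 1 µg/mL to compound-printed slides; binding of probe to printed compounds measured as 667 nm fluorescence plus signal to noise.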 Particulars: higher = more signal, called active from +8 up or from −8 down.
A short description of experiment [3]: small-molecule binders of probe aNOTCH3, primary screen, biochemical, small-molecule microarray, 635/667 nm fluorescence (AID 1120).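 Note: probe is a biotin-tagged antibody raised against NOTCH3 rather than NOTCH3 protein; score merges spot fluorescence near 667 nm with spot signal to noise.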 The settings on record: higher = more signal.
Experiment [4] can be described thus: small-molecule binders of probe aNOTCH2, primary screen, biochemical, small-molecule microarray, 635/667 nm fluorescence (AID 1121).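 Note: score merges feature fluorescence read at 667 nm with its signal to noise.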 Particulars: higher = more signal.
Experiment [5] addresses Carbonic anhydrase 2 (Homo sapiens) (UniProt P00918). As to the kind of experiment: CAII small-molecule binders, profiling panel, biochemical, small-molecule microarray, Alexa647-labelled CAII (AID 1122). Particulars: CAII-A647 binding fluorescence, higher = more signal.
A short description of experiment [6]: COS7 lysate on small-molecule microarray, probe aHis, 635 nm (AID 1123).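 Note: z-score combines 667nm fluorescence intensity with signal-to-noise per printed compound spot.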 Particulars: COS7 cell lysate, fluorescence, higher = more signal.
Experiment [7] can be described thus: compound binding in COS7 lysate, probe aLAP1, primary screen, cell lysate, small-molecule microarray (AID 1124).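 Note: lysate comes from COS7 cells expressing LAP1 and is applied at 0.3 µg/mL; score merges spot fluorescence near 667 nm with signal-to-noise over triplicate slides.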 The settings on record: probe aLAP1, fluorescence, higher = more signal.
Experiment [8] relates to Sam68 (KHDRBS1). As to the kind of experiment: Sam68 small-molecule binders, primary screen, biochemical, small-molecule microarray, 635 nm fluorescence (AID 1125).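 Note: score merges 667 nm channel intensity with signal to noise over triplicate slides.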 The settings on record: small-molecule microarray binding, higher = more signal.
Experiment [9] deals with Chordin-like protein 2 (CHRDL2). As to the kind of experiment: CHRDL2 small-molecule binders, primary screen, biochemical, small-molecule microarray, 635 nm fluorescence (AID 1126).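 Note: printed compound slides probed with Chrdl2 protein at 4 µg/mL for 1 h at 4 C; score merges 667 nm emission intensity with signal to noise over three replicate slides.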 Particulars: small-molecule microarray binding, fluorescence 635 nm; higher = more signal.
The target of experiment [10] is Concanavalin-A (Canavalia ensiformis) (UniProt P02866). As to the kind of experiment: ConA small-molecule binders, primary screen, artefact control for SMM control protein annotation, biochemical, small-molecule microarray, Alexa647 label, 635 nm (AID 1127).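 Note: z combines 667 nm emission intensity with signal-to-noise across three replicate slides.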 The settings on record: ConA-A647 binding fluorescence, higher = more signal.
A short description of experiment [11]: anti-His antibody binders, primary screen, artefact control for SMM control protein annotation, biochemical, small-molecule microarray, 635 nm fluorescence (AID 1128).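 Note: score merges feature fluorescence with signal-to-noise for each printed compound spot.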 The settings on record: anti-His Alexa647 antibody binding, higher = more signal.
For experiment [12], the system named is Human papillomavirus type 1a E7 protein (residues 1-88). The experiment in a line: HPV1a E7 small-molecule binders, primary screen, biochemical, small-molecule microarray, residues 1-88, 635 nm (AID 1129). Particulars: small-molecule microarray binding, fluorescence 635 nm; higher = more signal.
Experiment [13] addresses Focal adhesion kinase 1 (Homo sapiens) (UniProt Q05397). As to the kind of experiment: small-molecule microarray binders of FAK, primary screen, biochemical, 635/667 nm fluorescence, BSA, DTT (AID 1130).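 Note: composite of spot emission at 667 nm and signal to noise over triplicate slides.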 The settings on record: PTK2 binding, 635 nm fluorescence, higher = more signal.
Experiment [14] relates to Fibrinogen (Alexa647-labelled). The experiment in a line: fibrinogen binders on compound microarrays, profiling panel, artefact control for SMM control-protein annotation, biochemical, small-molecule microarray, 635/667 nm fluorescence (AID 1131).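 Note: z-score merges 667 nm fluorescence with per-spot signal-to-noise over triplicate slides.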 Particulars: fibrinogen-A647 binding fluorescence, higher = more signal.
Experiment [15] has as its target Follistatin (Homo sapiens) (UniProt P19883). The experiment in a line: follistatin binders on small-molecule microarrays, primary screen, biochemical, small-molecule microarray, 635/667 nm fluorescence (AID 1132). Particulars: FST binding, 635 nm fluorescence, higher = more signal.
Experiment [16] concerns the target Fibroblast growth factor 2 (Homo sapiens) (UniProt P09038). The experiment in a line: FGF2 binders on small-molecule microarrays, primary screen, biochemical, small-molecule microarray, 635/667 nm fluorescence (AID 1133). The settings on record: small-molecule microarray binding, FGF2, fluorescence 635/667; higher = more signal.
A short description of experiment [17]: mitochondrial membrane potential change in A549 cells, profiling panel, cell-based, JC-1 fluorescence, basal, 24 h, 100 nL (AID 1138).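 Note: A549 lung adenocarcinoma cells under basal conditions with no added stimulus; test concentration not given here.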 Particulars: higher = more signal.
The test system of experiment [18] is Lefty1. As to the kind of experiment: Lefty1 binders on small-molecule microarrays, primary screen, biochemical, small-molecule microarray, 635/667 nm fluorescence (AID 1139). Particulars: small-molecule microarray binding, fluorescence 635/667; higher = more signal.
The subject of experiment [19] is wheat germ agglutinin (Triticum aestivum), Alexa647-labelled. The experiment in a line: wheat germ agglutinin binders on compound microarrays, profiling panel, artefact control for SMM control-protein annotation, biochemical, small-molecule microarray, 635/667 nm fluorescence (AID 1140).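 Note: score merges 667 nm feature emission with signal to noise over triplicate slides.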 Particulars: WGA-A647 binding, 635 nm fluorescence, higher = more signal.
Experiment [20] addresses Luciferin 4-monooxygenase (Photinus pyralis) (UniProt P08659). As to the kind of experiment: firefly luciferase enzyme inhibitors, primary screen, biochemical, luminescence, purified enzyme, 2006 set (AID 1141).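 Note: cell-free assay with purified firefly luciferase at 100 ng per well in PBS; test concentration not given here.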 The settings on record: SteadyGlo luminescence, 30 min, higher = more signal, called active from +8 up or from −8 down.

The source made the active and inactive calls.

Sequence of Fibroblast growth factor 2 (Homo sapiens) (P09038 whole entry, looked up): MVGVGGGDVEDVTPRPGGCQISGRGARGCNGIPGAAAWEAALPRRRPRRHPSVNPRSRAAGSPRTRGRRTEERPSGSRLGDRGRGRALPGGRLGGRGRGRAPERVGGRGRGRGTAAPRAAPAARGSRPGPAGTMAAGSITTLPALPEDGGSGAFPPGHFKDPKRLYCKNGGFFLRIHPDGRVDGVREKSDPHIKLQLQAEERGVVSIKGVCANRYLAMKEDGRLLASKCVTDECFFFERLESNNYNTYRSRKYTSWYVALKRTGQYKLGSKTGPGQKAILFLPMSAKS
Sequence of Follistatin (Homo sapiens) (P19883 whole entry, looked up): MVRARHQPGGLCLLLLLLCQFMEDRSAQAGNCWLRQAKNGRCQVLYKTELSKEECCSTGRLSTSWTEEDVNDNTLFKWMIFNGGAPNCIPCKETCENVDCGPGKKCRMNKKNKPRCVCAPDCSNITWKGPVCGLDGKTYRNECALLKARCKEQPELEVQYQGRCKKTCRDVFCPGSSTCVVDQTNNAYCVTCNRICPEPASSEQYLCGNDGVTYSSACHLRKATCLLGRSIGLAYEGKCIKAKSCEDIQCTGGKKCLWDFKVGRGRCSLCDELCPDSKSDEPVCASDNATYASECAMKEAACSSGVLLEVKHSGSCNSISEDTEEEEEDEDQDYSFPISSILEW
Sequence of Focal adhesion kinase 1 (Homo sapiens) (Q05397 whole entry, looked up): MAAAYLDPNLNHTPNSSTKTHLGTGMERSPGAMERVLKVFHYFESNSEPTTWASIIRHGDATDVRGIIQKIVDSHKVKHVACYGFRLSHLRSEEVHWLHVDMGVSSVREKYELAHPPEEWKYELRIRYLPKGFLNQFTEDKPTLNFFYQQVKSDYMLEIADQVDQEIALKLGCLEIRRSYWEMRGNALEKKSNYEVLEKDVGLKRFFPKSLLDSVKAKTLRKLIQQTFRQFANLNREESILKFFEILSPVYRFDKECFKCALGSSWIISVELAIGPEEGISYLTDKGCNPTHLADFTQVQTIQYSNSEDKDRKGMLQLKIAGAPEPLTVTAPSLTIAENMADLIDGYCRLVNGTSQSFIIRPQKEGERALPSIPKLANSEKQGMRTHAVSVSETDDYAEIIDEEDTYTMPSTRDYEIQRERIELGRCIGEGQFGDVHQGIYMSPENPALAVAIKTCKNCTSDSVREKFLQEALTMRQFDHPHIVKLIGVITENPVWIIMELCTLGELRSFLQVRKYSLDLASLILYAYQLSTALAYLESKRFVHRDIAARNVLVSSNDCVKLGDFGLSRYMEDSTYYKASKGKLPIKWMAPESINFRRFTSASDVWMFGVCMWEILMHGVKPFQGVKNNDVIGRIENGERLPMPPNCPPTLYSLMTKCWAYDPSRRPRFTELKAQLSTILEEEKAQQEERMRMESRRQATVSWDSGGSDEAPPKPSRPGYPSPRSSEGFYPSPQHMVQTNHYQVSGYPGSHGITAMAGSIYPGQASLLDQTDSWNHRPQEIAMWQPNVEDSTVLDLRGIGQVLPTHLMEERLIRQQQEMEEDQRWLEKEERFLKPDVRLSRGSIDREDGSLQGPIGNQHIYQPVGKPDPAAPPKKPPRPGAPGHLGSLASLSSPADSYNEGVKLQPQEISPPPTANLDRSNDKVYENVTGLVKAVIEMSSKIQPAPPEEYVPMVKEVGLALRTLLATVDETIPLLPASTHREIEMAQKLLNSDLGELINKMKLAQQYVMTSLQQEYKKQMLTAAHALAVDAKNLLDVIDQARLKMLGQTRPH
Sequence of Concanavalin-A (Canavalia ensiformis) (P02866 whole entry, looked up): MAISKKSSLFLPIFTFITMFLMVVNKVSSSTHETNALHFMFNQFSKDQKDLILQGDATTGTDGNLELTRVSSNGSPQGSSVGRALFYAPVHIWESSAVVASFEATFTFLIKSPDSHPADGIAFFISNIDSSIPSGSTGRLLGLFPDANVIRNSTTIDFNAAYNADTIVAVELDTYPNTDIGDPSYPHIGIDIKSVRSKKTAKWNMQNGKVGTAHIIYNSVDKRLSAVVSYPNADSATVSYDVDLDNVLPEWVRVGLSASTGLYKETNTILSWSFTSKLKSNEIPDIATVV
Sequence of Luciferin 4-monooxygenase (Photinus pyralis) (P08659 whole entry, looked up): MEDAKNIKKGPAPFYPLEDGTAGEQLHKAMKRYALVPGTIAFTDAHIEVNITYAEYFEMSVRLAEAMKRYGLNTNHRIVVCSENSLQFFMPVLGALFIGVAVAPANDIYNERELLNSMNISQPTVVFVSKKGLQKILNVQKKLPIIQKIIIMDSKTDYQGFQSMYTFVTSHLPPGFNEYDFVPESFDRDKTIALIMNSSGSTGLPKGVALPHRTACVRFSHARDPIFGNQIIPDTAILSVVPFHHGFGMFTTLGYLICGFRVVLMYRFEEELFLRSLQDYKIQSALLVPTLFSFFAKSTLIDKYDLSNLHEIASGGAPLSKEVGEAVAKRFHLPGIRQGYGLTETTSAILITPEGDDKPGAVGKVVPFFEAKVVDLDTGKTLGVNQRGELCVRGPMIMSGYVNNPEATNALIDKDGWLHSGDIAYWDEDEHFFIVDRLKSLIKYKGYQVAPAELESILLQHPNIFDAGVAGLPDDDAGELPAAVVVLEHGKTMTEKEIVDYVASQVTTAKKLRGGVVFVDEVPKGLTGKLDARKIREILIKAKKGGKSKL
Sequence of Albumin (Bos taurus) (P02769 whole entry, looked up): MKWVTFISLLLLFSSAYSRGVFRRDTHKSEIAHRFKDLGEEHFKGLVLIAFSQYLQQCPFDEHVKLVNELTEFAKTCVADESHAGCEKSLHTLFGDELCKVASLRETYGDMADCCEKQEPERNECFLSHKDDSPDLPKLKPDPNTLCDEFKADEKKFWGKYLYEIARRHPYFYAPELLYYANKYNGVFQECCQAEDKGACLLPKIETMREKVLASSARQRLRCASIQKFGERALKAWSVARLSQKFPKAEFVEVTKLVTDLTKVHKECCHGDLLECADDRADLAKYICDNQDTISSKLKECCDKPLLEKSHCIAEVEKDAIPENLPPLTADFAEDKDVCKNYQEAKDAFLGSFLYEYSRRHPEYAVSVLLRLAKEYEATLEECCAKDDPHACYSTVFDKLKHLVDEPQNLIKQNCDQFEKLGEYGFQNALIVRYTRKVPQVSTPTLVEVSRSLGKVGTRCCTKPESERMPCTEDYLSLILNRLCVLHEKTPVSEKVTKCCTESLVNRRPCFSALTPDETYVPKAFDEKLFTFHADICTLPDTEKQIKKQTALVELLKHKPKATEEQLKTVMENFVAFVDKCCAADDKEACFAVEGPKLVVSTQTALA

With `CCOC(=O)C[C@H]1[C@H](OC(=O)Cc2ccc3c(c2)OCO3)[C@@H](NC(=O)CC(C)C)c2cc(OCCCO)ccc2N1C(=O)Cc1ccc(OC)cc1`, the composite z-score was 0.779 in [1]; -0.0328 in experiment [3]; -0.0288 in [4]; 0.0138 in [5]; 0.775 in experiment [6]; 0.166 in [7]. Further, the composite z-score in experiment [8] is 0.282; in experiment [9] it was -0.226; in [10], -0.622; in experiment [11], -0.114; in [12], 0.0383; in [13], -0.224. Besides, the composite z-score was 0.641 in [14]; -0.123 in [15]; 0.11 in [16]; -0.194 in experiment [18]; 0.62 in experiment [19]. Also, the composite Z-score in experiment [2] was -0.867 (inactive). The z-score is 0.903 in experiment [17] and -1.91 (inactive) in [20].

As to `COc1cc2c(cc1OC)CN(C(=O)[C@@H]1[C@H]3C(=O)O[C@H](c4ccccc4)[C@H](c4ccccc4)N3[C@H](c3ccc(OCCO)cc3)[C@@]13C(=O)Nc1ccccc13)CC2`, the composite z-score was 0.299 in experiment [1]; 0.131 in experiment [3]; -0.114 in experiment [4]; 0.634 in experiment [5]; 2.25 in experiment [6]; 0.141 in experiment [7]. In addition, the composite z-score was determined as 1.31 in experiment [8]; 0.508 in experiment [9]; 1.15 in experiment [10]; 1.04 in experiment [11]; 1.25 in experiment [12]; 0.164 in experiment [13]. Besides, the composite z-score in experiment [14] is 0.971; in experiment [15], 1.31; in experiment [16], 1.26; in experiment [18], 1.19; in experiment [19] it was 1.3. For the same compound, the composite Z-score in [2] was 0.817 (inactive). For the same compound, the z-score is -0.957 in experiment [17] and -1.65 (inactive) in experiment [20].

In the case of `Cc1ccc(S[C@]2(C(=O)O)CC(=O)N(C3Cc4ccccc4C3)[C@@H]2c2ccc(CO)cc2)cc1`, the composite z-score in experiment [1] is 0.0322; in experiment [3], -0.102; in experiment [4], -0.057; in experiment [5] it was 0.727; in [6], 2.65; in [7] it was 0.826. Further, the composite z-score in experiment [8] was 0.667; in experiment [9], -1.8; in [10], -0.458; in experiment [11], 3.14; in experiment [12], 0.246; in experiment [13], 0.583. For the same compound, the composite z-score in experiment [14] was -0.428; in experiment [15], -0.987; in [16], -0.306; in experiment [18], -0.889; in experiment [19], -0.339. Also, in experiment [2], the composite Z-score was 0.736 (inactive). For the same compound, the z-score in [17] was 0.225; in experiment [20], -0.675 (inactive).

Turning to `CC(C)(C)OC(=O)CC[C@]1(C(=O)NCC(O)CO)N=C(c2ccc(OCCCO)cc2)O[C@H]1c1ccccc1` (stereo not given in full), the composite z-score in experiment [1] was 0.902; in [3], -0.0678; in [4] it was -0.0843; in experiment [5] it was 0.873; in experiment [6], 3.11; in experiment [7], 0.0605. The composite z-score in experiment [8] is 0.723; in experiment [9], -0.852; in experiment [10] it was -0.137; in experiment [11] it was 0.872; in [12], 0.937; in experiment [13], -0.216. Moreover, the composite z-score in experiment [14] is 0.118; in [15], -0.786; in experiment [16], -0.494; in experiment [18], -1.71; in experiment [19] it was 0.94. Further, in [2], the composite Z-score was 0.561 (inactive). The results for the z-score in [17] and in [20] were 0.0908 and -1 (inactive), respectively.

In the case of `CC(C)[Si](C#CCCCC#N)(O[C@H](c1ccccc1)c1cn([C@H](CO)Cc2ccccc2)nn1)C(C)C`, the composite z-score in [1] was 0.992; in [3], -0.15; in experiment [4] it was -0.161; in [5], 0.456; in experiment [6] it was 0.605; in experiment [7], 0.936. Further, the composite z-score was 1.11 in [8]; -0.006 in [9]; 1.16 in [10]; -0.135 in [11]; 1.12 in experiment [12]; 0.26 in experiment [13]. Further, the composite z-score was 0.975 in experiment [14]; 1.14 in [15]; 0.812 in experiment [16]; 0.385 in experiment [18]; 0.231 in experiment [19]. The composite Z-score in experiment [2] is 0.727 (inactive). The z-score was 0.162 in experiment [17] and -0.175 (inactive) in [20].

The values above are taken from PubChem BioAssay.
